In PubChem BioAssay AID1986 (Sanford-Burnham Center for Chemical Genomics, 2009) one finds inhibition data, which are given here for 46 molecules.

Each structure is given as a SMILES string. In all, about 290,000 compounds went through this assay and about 890 (0.31%) were called active. No stated cut-off is given here; in the data, active means inhibition mostly above about 52% (no sharp cut-off); inactive means mostly below about 76%. What follows is part of a selection rich in actives, with near analogues and random picks from the rest.

This assay can be described thus: inhibitors of HIV fusion peptide binding, primary screen, biochemical, uHTS, fluorescence dequenching (AID 1986). To be noted: cell-free peptide binding, 30 min, stronger effect = higher value.
[1] abbreviates: measured here: repeat confirmation average inhibition, at 18.6 µM.

In general, inhibition refers to the relative decrease from the control value, in per cent. Consider `Cc1cc2ccccn2c1C(=O)c1ccc(N/N=C/c2ccc(C(=O)O)cc2)c([N+](=O)[O-])c1`, for which, where the note is “at 20 µM”, the inhibition was 52.9% (active).

For `Nc1c(C(=O)N/N=C/c2ccc(F)cc2)oc2nc(-c3ccccc3)cc(-c3ccco3)c12`, for the setting “at 20 µM”, the inhibition was 44.8% (inactive).

For the molecule `CCn1cnc2scc(-c3ccc(OC)cc3)c2c1=O`, under “at 20 µM”, the inhibition was 2% (inactive).

`COc1ccccc1/C=c1\sc2nc(-c3ccco3)nn2c1=O`: under “at 20 µM”, the inhibition is 36.3% (inactive).

As for `COC(=O)Cn1cc(/C=C/c2cc[n+](C)cc2)c2ccccc21`, the inhibition runs as follows: (at 20 µM) 115% (active); under setting [1], 96.1%.

Take `Cc1cccc(NC(=O)CN2C(=O)CCS(=O)(=O)c3ccccc32)c1C`: the inhibition (at 20 µM) was 0% (inactive).

In the case of `CC(NC(=O)c1ccc2c(c1)OCO2)c1ccccc1` (centres undefined), under “at 20 µM”, the inhibition was 0.3% (inactive).

Regarding `Nn1c(SCc2cccc(Br)c2)nnc1-c1cccnc1`, the inhibition (at 20 µM) is -2% (inactive).

For the molecule `COc1cc(OC)c(OC)cc1CNCCNC(=O)c1ccco1`, the inhibition (at 20 µM) is 1.1% (inactive).

As for `COc1cc(/C=C2/C(=O)NN(c3ccc(Cl)c(Cl)c3)C2=O)cc([N+](=O)[O-])c1O`, the inhibition (at 20 µM) is 50.8% (active).

`CC(C)(C)c1ccc(/C=C2\Oc3c(ccc(O)c3CN3CCN(CCO)CC3)C2=O)cc1`: where the note is “at 20 µM”, the inhibition is 17.8% (inactive).

Turning to `O=C(O)CCN1C(=O)/C(=C/c2cn(-c3ccccc3)nc2-c2cccs2)SC1=S`, the inhibition is, setting by setting: (at 20 µM) 90% (active); under setting [1], 142%.

Regarding `O=C(Oc1ccc2c(c1)O/C(=C\c1ccncc1)C2=O)c1ccccc1`, the inhibition by setting is: (at 20 µM) 86.3% (inactive); under setting [1], 3%.

As for `Cc1ccc(Nc2nc(N)c([N+](=O)[O-])c(N3CCOCC3)n2)cc1`, for the setting “at 20 µM”, the inhibition is -3.1% (inactive).

On to `COC(=O)/C=c1/sc2nc3ccccc3n2c1=O`, for which the inhibition (at 20 µM) is 6.3% (inactive).

With `O=Cc1ccc2noc(-c3ccc(F)cc3)c2c1`, the inhibition runs as follows: (at 20 µM) 75.6% (active); under setting [1], 79.8%.

On to `COc1ccc(CNCCCC(=O)Nc2c(Cl)ccc(C)c2Cl)cc1OC`, for which the inhibition (at 20 µM) was -0.3% (inactive).

For `N#C/C(=C\c1ccco1)C(=O)Nc1cccc2ncccc12`, where the note is “at 20 µM”, the inhibition was 1.5% (inactive).

With `N#C/C(=C/c1ccc(OCc2ccc(C(=O)O)cc2)c(Br)c1)c1cccc(F)c1`, where the note is “at 20 µM”, the inhibition was 87.9% (active).

As for `CCN(CC)c1nc2c3c(nc4c(c3c1C#N)CC(=O)N4c1ccc(Cl)cc1)NC(C)=N2`, the inhibition (at 20 µM) is 16.3% (inactive).

On to `COc1cc(/C=C(\C#N)c2nc3ccccc3[nH]2)cc(OC)c1O`, for which the inhibition (at 20 µM) was 69.9% (active).

Turning to `O=[N+]([O-])c1c(NCCO)cc(N2CCC3(CC2)OCCO3)c2nonc12`, the inhibition (at 20 µM) was -2.2% (inactive).

Consider `O=C(NN1C(=O)/C(=C/C=C/c2ccco2)SC1=S)c1ccccc1O`, for which the inhibition is 65.1% (inactive) (at 20 µM) and 46.4% under setting [1].

In the case of `Cc1cc(C)c(NC(=O)CSc2nc3ncc(Cl)cc3[nH]2)c(C)c1`, the inhibition (at 20 µM) is 2.2% (inactive).

Consider `CCS(=O)(=O)C1=NN2C(=N)/C(=C\c3ccc(OC(=O)c4ccco4)c(OC)c3)C(=O)N=C2S1`, for which, for the setting “at 20 µM”, the inhibition was 34.9% (inactive).

`Cc1onc(-c2ccccc2Cl)c1C(=O)Nc1ccc(Br)cc1`: for the setting “at 20 µM”, the inhibition was -0.2% (inactive).

As for `O=C(O)c1ccc(COc2ccccc2/C=C2/NC(=O)N(c3cccc(Cl)c3)C2=O)cc1`, where the note is “at 20 µM”, the inhibition is 53.3% (active).

With `C=C1CN(CC(=O)OC)S(=O)(=O)c2ccccc21`, for the setting “at 20 µM”, the inhibition was 0.8% (inactive).

Regarding `COc1ccc(NC(=O)CCCN2C(=O)/C(=C\c3ccco3)SC2=S)cc1`, where the note is “at 20 µM”, the inhibition was 33.7% (inactive).

Regarding `COc1ccc(/C=N\NS(=O)(=O)c2ccc(Br)cc2)cc1COc1ccccc1[N+](=O)[O-]`, for the setting “at 20 µM”, the inhibition was -1.1% (inactive).

On to `CCOC(=O)/C(=C/C=C1\Sc2ccccc2N1CC)C(C)=O`, for which the inhibition (at 20 µM) is 114% (active) and the inhibition under setting [1] was found to be 145%.

For the molecule `Cc1ccc(Cn2c(/C=C/c3ccco3)nc3ccccc32)cc1`, where the note is “at 20 µM”, the inhibition is 28.5% (inactive).

For the molecule `Cc1cc(C)n2nc(C(=O)N3CCOCC3)nc2n1`, where the note is “at 20 µM”, the inhibition was -0.9% (inactive).

With `O=c1c(/C=N/O)c(Nc2ccccc2)nc2ccccn12`, the inhibition (at 20 µM) is -2.7% (inactive).

As to `COc1ccc2cc3[n+](cc2c1OC)CCc1cc2c(cc1-3)OCO2`, the inhibition (at 20 µM) is -1.4% (inactive).

In the case of `CCOC(=O)Cn1c2ccc(OC)cc2c2nc3ccccc3nc21`, under “at 20 µM”, the inhibition is 3% (inactive).

Turning to `Oc1c(Br)cc(/C=N/n2c(-c3ccccc3)n[nH]c2=S)cc1Br`, the inhibition was 64.4% (inactive) (at 20 µM) and 15.2% under setting [1].

Regarding `CCCC1=NN2C(=N)/C(=C\c3ccc(SCc4ccco4)o3)C(=O)N=C2S1`, where the note is “at 20 µM”, the inhibition is -0.5% (inactive).

In the case of `COc1ccc(/C=N/N=C2/NC(=O)C(CC(=O)O)S2)cc1OCc1ccc(Cl)cc1Cl` (centres undefined), the inhibition by setting is: (at 20 µM) 50.6% (inactive); under setting [1], 47.2%.

`CC(C)=C1C(=O)NN(c2ccc(C)c(Cl)c2)C1=O`: the inhibition (at 20 µM) was 66.4% (active).

Regarding `CCCCCCn1ccc(=N)cc1`, the inhibition (at 20 µM) is -2% (inactive).

As for `CCN1/C(=C\C=C(C(C)=O)C(C)=O)Sc2ccccc21`, the inhibition (at 20 µM) was 148% (inactive).

On to `Cc1ccc(C(=O)NCc2ccc3c(c2)OCO3)c(C)c1`, for which the inhibition (at 20 µM) was 0.4% (inactive).

With `CCOC(=O)c1c(C)[nH]c(C(=O)N/N=C/c2ccc(Br)cc2)c1C`, the inhibition (at 20 µM) is -1.7% (inactive).

Turning to `Cc1c(Cl)c(C(=O)NC2C3CC4CC(C3)CC2C4)nn1C` (centres undefined), where the note is “at 20 µM”, the inhibition was -1.2% (inactive).

For the molecule `O=C(O)COc1ccc(/C=C2\SC(=Nc3ccccc3)N(c3ccccc3)C2=O)cc1`, the inhibition (at 20 µM) is 36.9% (inactive).
